Screens: PubChem, National Center for Advancing Translational Sciences (NCATS)
Shown are actives, neighbours in structure and some others; about 5.9% of the full set was active somewhere.
RORg inh = inhibitors of mouse ROR gamma transcriptional activity; Drosophila S2 Gal4-RORgamma UAS-luciferase reporter, 20 h; 5.4% of 310,000 active; AID 2551; Potency, µM (doses to about 53.6 µM), inactives show at the highest dose activity change, negative = inhibition, most hits filed as inhibitors; also: potency is read from the fitted curve at half-maximal effect; nearly all actives have a fitted effect of over 60% in size
Target sequence (P51450 whole entry, looked up, the tested form may be a part): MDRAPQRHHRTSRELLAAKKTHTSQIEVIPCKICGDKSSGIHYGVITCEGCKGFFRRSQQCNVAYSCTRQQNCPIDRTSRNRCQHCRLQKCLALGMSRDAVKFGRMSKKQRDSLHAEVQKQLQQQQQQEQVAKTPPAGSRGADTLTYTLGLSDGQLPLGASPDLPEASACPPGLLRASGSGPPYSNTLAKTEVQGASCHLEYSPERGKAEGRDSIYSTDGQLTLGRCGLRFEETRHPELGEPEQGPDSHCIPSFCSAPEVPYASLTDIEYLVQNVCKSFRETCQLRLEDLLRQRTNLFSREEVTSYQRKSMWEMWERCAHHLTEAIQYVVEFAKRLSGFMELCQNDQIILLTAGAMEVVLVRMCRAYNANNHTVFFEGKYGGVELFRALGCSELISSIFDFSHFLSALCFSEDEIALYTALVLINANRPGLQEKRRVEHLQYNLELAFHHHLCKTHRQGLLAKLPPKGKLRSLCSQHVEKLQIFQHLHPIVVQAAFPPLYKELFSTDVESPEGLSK
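ROR gamma transcriptional activity was tracked as Gal4-UAS luciferase output in stably transfected Drosophila Schneider cells, with compound added 1 hr before 700 uM copper sulfate induction and a 20 hr ambient-temperature incubation.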
GALK inh = galactokinase (human) inhibition; Purified GALK, Kinase-Glo residual ATP luminescence; Potency, µM (series often up to 57.5 µM), inactives show at the top dose activity change, negative = inhibition, usual class: inhibitors; 0.007% of 270,000 active; AID 1868; also: potency is read from the fitted curve at half-maximal effect
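Kinase-Glo Plus luminescence measured ATP left after a 1 h room-temperature reaction. The reaction used 5 nM GALK, 100 uM galactose and 35 uM ATP at pH 8.0 (20 mM HEPES, 5 mM MgCl2, 60 mM NaCl, 1 mM DTT, 0.01% BSA).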
rTrxR1 inhibitor = rat TrxR1 inhibition | O89049 | recombinant rTrxR1, NADPH fluorescence consumption, selenite substrate | Potency, µM (top dose mostly 114 µM), for inactives: at the highest dose activity change, negative = inhibition, actives largely listed as inhibitors | 1% of 390,000 active; also: potency is read from the fitted curve at half-maximal effect; nearly all actives have a fitted effect of over 65% in size
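Rat TrxR1 (90 nM in the dispensed reagent) was pre-reduced with 400 uM NADPH for 5 min at room temperature, then incubated with compound for 15 min. After 400 uM selenite was added, NADPH fluorescence (Ex 340/Em 450 nm) was followed for 8 min.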
FBPA coupling cs = inhibits coupling enzyme system, counter-screen for aldolase hits; coupling enzyme system counterscreen, AmpLite Red fluorescence; activity change, negative = inhibition, % at 58.2 µM, hits read low; 0.67% of 290,000 active; in the data active = activity change below about -30%
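First, compound is pin-transferred into glyceraldehyde-3-phosphate coupling-enzyme reagent at 57.5 uM final and held 10 min at RT. Next, substrate, coupling system and AmpLite Red are added. After 20 min RT, fluorescence (525/598 nm) is read.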
Gal4-VP16 FLuc = inhibits Gal4-VP16 luciferase reporter, ROR gamma counter-screen; Drosophila S2 Gal4-VP16 UAS-luciferase, luminescence, 20 h; 3.5% of 310,000 active; Potency, µM (doses to about 53.6 µM), inactives show at the highest dose activity, negative = inhibition, hits mostly inhibitors; AID 2546;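 also: Gal4-VP16 expression switched on by copper sulfate through the metallothionein promoter; potency is read from the fitted curve at half-maximal effect; nearly all actives have a fitted effect of over 50% in size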
TrxR1 substrate = rat thioredoxin reductase 1 substrate activity; O89049; purified TrxR1 substrate turnover, NADPH consumption readout; Potency, µM (titrated, usually from 114 µM), without a hit: at the highest dose activity change, negative = substrate turnover; 0.01% of 390,000 active; also: potency is read from the fitted curve at half-maximal effect; nearly all actives have a fitted effect of over 50% in size
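Rat TrxR1, dispensed at 90 nM, was prereduced with 400 uM NADPH (final) for 5 min at ~22 deg C, then incubated with compound 15 min before 400 uM selenite. A first-read NADPH fluorescence drop versus no-compound background flagged substrates.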
An asterisk follows results filed as active; [ ] = dose if it differs, or a comment. Unless noted, calls follow the shape of the dose curve; as a rule, active = well fitted curve in the direction sought with a large enough effect; inconclusive = small, poorly fitted or top-dose-only effect, or another doubt; inactive = no such curve, though single readings can be large; an effect the other way counts as inactive or inconclusive. % is scaled to controls: 0 for no effect and ±100 for the full control effect.

Screening Cc1ccc(-c2ccc(C(=O)NCc3ccc(Cl)cc3)o2)c2ccccc12 returned RORg inh inconclusive, rTrxR1 inhibitor 32µM*, FBPA coupling cs -11, Gal4-VP16 FLuc inconclusive and TrxR1 substrate 12%.
O=C(O)c1ccc(CCN2CCN(CC=Cc3ccc(Cl)cc3)CC2)cc1 was read as RORg inh -3%, FBPA coupling cs 5 and Gal4-VP16 FLuc -6%.
COc1ccc(S(=O)(=O)N(Cc2nc3ccccc3c(=O)[nH]2)C2CCCC2)cc1 was read as RORg inh inconclusive, GALK inh 0%, rTrxR1 inhibitor -1%, FBPA coupling cs -1, Gal4-VP16 FLuc 13% and TrxR1 substrate -5%.
For O=C(COc1ccc(F)cc1)Nc1nccs1 the results were RORg inh 10µM*, GALK inh 2%, rTrxR1 inhibitor 17%, FBPA coupling cs -1, Gal4-VP16 FLuc -9% and TrxR1 substrate 3%.
Screening COc1ccc2nc(NC(=O)c3cccc(-c4cc5ccccc5oc4=O)c3)sc2c1 returned RORg inh 10µM*, GALK inh 1%, rTrxR1 inhibitor 13%[57.1 µM], FBPA coupling cs 1, Gal4-VP16 FLuc 10µM* and TrxR1 substrate 1%[57.1 µM].
CCN1C(=O)C(O)(CC(=O)/C=C/C=C/c2ccccc2)c2ccccc21 (configuration not stated) was read as RORg inh 9%, GALK inh -4%, rTrxR1 inhibitor inconclusive, FBPA coupling cs -1, Gal4-VP16 FLuc -2% and TrxR1 substrate -11%.
`O=C(COC(=O)c1ccc2c(c1[N+](=O)[O-])C(=O)c1ccccc1C2=O)NC1CC1` gave RORg inh inconclusive, GALK inh 2%, rTrxR1 inhibitor inconclusive, FBPA coupling cs -33*, Gal4-VP16 FLuc 18µM* and TrxR1 substrate 0%.
`Cc1ccc(CNC(=O)c2ccc(C)s2)cc1` gave rTrxR1 inhibitor 16%[57.1 µM] and TrxR1 substrate 8%[57.1 µM].
O=C1ON=C(c2ccccc2)/C1=C/c1ccccc1 was read as RORg inh -20%, GALK inh 0%, rTrxR1 inhibitor 4.5µM*, FBPA coupling cs 7, Gal4-VP16 FLuc -22% and TrxR1 substrate 11%.
Screening FC(F)Oc1ccc(NC(=S)NCCc2ccccn2)cc1 returned RORg inh 4.5µM*, GALK inh 1%, rTrxR1 inhibitor 19%[57.1 µM], FBPA coupling cs 3, Gal4-VP16 FLuc 5µM* and TrxR1 substrate 11%[57.1 µM].
Cc1ccc(OCC(=O)NNC(=S)NC(=O)C(C)(C)C)c(Br)c1 was read as RORg inh 11µM*, GALK inh 0%, rTrxR1 inhibitor -19%, FBPA coupling cs -2, Gal4-VP16 FLuc 4% and TrxR1 substrate -2%.
CCn1ccnc1CN1CCC(n2nccc2NC(=O)CCc2ccccc2)CC1 was read as RORg inh -18%, GALK inh 3%, rTrxR1 inhibitor -13%, Gal4-VP16 FLuc -3% and TrxR1 substrate -11%.
`CCNC(=S)N/N=C/c1cccc(/C=N/NC(=S)NCC)c1` gave RORg inh inconclusive, GALK inh -1%, rTrxR1 inhibitor 24%, FBPA coupling cs 0, Gal4-VP16 FLuc -22% and TrxR1 substrate 13%.
`O=C(NCc1ccc(OC(F)(F)F)cc1)c1ccc2c(c1)S(=O)(=O)c1ccccc1C2=O` gave rTrxR1 inhibitor 25%[57.1 µM] and TrxR1 substrate -5%[57.1 µM].
COc1ccc(/C=N/NC(=S)Nc2ccccc2)cc1COc1ccc(F)cc1F was read as RORg inh 0.63µM*, GALK inh 1%, rTrxR1 inhibitor 4%[57.1 µM], FBPA coupling cs -4, Gal4-VP16 FLuc 1µM* and TrxR1 substrate 4%[57.1 µM].
CCOC(=O)c1nnc(-c2ccc(C)cc2)nc1Oc1ccc(Cl)cc1Cl was read as RORg inh -27%, GALK inh -1%, rTrxR1 inhibitor -7%[57.1 µM], FBPA coupling cs 1, Gal4-VP16 FLuc inconclusive and TrxR1 substrate -3%[57.1 µM].
